Experimental findings from PubChem BioAssay are described below.

Calls of active or inactive are those of the source.

Assay [1] in a line: resazurin metabolic signal in HepG2 cells – cell-based, resazurin fluorescence, 24 h, PK04 Diversity Set, profiling panel (AID 1172). Note: test concentration not given here. The conditions noted are these: HepG2 viability, higher = more signal.
The nature of assay [2]: budding yeast growth changes without added modifier – OD600, strain BY4716, 24 h, basal condition, primary screen (AID 1173). The following applies: S. cerevisiae BY4716 growth, OD600, 24 h; higher = more signal, called active from +8 up or from −8 down.
The nature of assay [3]: viability profiling in MM1S myeloma cells – cell-based, resazurin fluorescence, basal, 24 h, PK04 Diversity Set, profiling panel (AID 1174).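 Note: MM1S multiple myeloma cell line; test concentration not given here.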 The conditions noted are these: higher = more signal, called active from +8 up or from −8 down. Background: Alamar Blue is a resazurin reagent that responds to reducing activity.
The target in assay [4] is Dihydroorotate dehydrogenase (quinone), mitochondrial (Plasmodium falciparum (isolate 3D7)) (UniProt Q08210). The assay can be described thus: inhibition of P. falciparum DHODH – biochemical, C-terminal His tag, absorbance 600 nm, primary screen (AID 1175).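 Note: recombinant parasite enzyme with a five histidine tag at its C terminus; test concentration not given here.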 The conditions noted are these: PfDHODH enzyme, DCIP absorbance 600 nm; higher = more signal, called active from +8 up or from −8 down.

The nature of assay [5]: growth modulation of vineyard yeast isolate – strain RM11-1a, OD600, basal, 24 h, primary screen (AID 1177).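 Note: cultures grown under basal conditions with no added stressor; test concentration not given here.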 The conditions noted are these: S. cerevisiae RM11-1a growth, OD600, 24 h; higher = more signal, called active from +8 up or from −8 down.
Assay [6] can be described thus: growth of efflux-deficient E. coli DRC39 – strain DRC39, OD650, 24 h, E. coli filamentation inducers, primary screen (AID 1178).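 Note: growth measured as culture turbidity by optical density at 650 nm; test concentration not given here.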 The following applies: E. coli DRC39 acrAB, higher = more signal, called active from +8 up or from −8 down.
Assay [7] in a line: growth of efflux-deficient E. coli DRC39 – strain DRC39, OD650, 48 h, E. coli filamentation inducers, primary screen (AID 1179).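 Note: screen aims at cell division blockers that make cells filament.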 The following applies: E. coli DRC39 delta-acrAB growth, higher = more signal, called active from +8 up or from −8 down.
A short description of assay [8]: viability profiling in RPMI8226 myeloma cells – cell-based, resazurin fluorescence, basal, 24 h, PK04 Diversity Set, profiling panel (AID 1180).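 Note: RPMI8826 multiple myeloma cell line at 5000 cells per well; test concentration not given here.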 The conditions noted are these: higher = more signal.
Assay [9] concerns the target E3 ubiquitin-protein ligase XIAP (Homo sapiens) (UniProt P98170). As to the kind of experiment: small molecules binding XIAP protein – biophysical, small-molecule microarray, fluorescence 635 nm, primary screen (AID 1181).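 Note: score merges 667 nm emission and signal to noise over triplicate slides.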 The conditions noted are these: higher = more signal.

Dihydroorotate dehydrogenase (quinone), mitochondrial (Plasmodium falciparum (isolate 3D7)), sequence (Q08210 whole entry, looked up): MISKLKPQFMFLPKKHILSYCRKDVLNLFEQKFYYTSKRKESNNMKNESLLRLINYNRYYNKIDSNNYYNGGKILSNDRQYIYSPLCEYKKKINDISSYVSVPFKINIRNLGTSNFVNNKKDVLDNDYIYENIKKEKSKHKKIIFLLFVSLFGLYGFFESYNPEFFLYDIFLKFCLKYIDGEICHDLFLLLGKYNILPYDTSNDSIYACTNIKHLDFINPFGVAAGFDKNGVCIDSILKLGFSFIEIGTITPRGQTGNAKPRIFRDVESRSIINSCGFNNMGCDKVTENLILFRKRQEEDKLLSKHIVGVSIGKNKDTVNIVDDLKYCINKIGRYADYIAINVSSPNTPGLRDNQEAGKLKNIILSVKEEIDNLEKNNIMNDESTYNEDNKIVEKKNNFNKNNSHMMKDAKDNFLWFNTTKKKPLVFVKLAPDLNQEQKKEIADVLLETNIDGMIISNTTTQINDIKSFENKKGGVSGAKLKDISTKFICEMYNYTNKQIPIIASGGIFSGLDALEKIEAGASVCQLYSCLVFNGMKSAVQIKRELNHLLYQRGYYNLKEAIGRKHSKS
E3 ubiquitin-protein ligase XIAP (Homo sapiens), sequence (P98170 whole entry, looked up): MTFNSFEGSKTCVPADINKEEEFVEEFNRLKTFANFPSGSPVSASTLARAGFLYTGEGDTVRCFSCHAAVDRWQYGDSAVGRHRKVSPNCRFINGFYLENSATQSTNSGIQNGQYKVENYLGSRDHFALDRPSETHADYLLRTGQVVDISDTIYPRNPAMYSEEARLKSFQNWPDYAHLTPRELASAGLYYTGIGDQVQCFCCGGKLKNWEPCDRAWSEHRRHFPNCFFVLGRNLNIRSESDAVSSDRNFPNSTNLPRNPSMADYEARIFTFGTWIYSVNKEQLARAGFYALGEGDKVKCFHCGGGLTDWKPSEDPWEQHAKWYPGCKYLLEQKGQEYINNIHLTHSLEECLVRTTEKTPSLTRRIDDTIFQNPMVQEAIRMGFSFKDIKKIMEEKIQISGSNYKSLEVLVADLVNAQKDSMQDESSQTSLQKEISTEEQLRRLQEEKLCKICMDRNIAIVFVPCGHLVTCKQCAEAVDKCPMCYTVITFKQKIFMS

On to `CC(C)(C)OC(=O)CC[C@]1(C(=O)NCCN2CCOCC2)N=C(c2ccc(OCCCO)cc2)O[C@H]1c1ccccc1CN=[N+]=[N-]`, for which the z-score in assay [1] was -0.0646; in assay [2], -1.56 (inactive); in [3], 1.07 (inactive); in assay [5], -1.36 (inactive); in [6] it was 1.16 (inactive); in assay [7] it was 0.277 (inactive). Besides, the z-score in assay [8] worked out at 1.38. The figures for the composite z-score in assay [4] and in assay [9] were -0.114 (inactive) and 0.564, respectively.

Consider `CO[C@H]1COC(=O)CC=C[C@H](C)[C@@H](OC)COC(=O)CC=C[C@@H]1C`, for which the z-score in [1] is 1.4; in assay [2] it was -1.65 (inactive); in assay [3] it was 1.18 (inactive); in assay [5], -1.38 (inactive); in assay [6], 1.2 (inactive); in assay [7] it was 1.21 (inactive). The compound also returned a z-score in assay [8] of 0.749. In addition, the composite z-score in assay [4] was 0.522 (inactive); in assay [9] it was -0.199.

For `CCC(=O)[C@]12O[C@@]3([C@@H]4C(=O)OCC[C@@H]41)N(Cc1ccccc1)C(C)=C(C(=O)OC)[C@@H](c1ccccc1)N3C2=O`, the z-score is 0.859 in assay [1]; -2.74 (inactive) in assay [2]; 0.83 (inactive) in [3]; -0.704 (inactive) in [5]; -0.101 (inactive) in assay [6]; -0.0892 (inactive) in assay [7]. The compound also gave a z-score in [8] of 0.95. The composite z-score in assay [4] is 0.0379 (inactive); in assay [9] it was 0.0289.

With `CC(C)[Si]1(C(C)C)OCc2cc(C3CC3)nc(-c3ccccc3)c21`, the z-score in assay [1] is 0.883; in assay [2] it was -1.53 (inactive); in assay [3], 0.972 (inactive); in assay [5], -1.75 (inactive); in assay [6], 1.39 (inactive); in assay [7], 0.656 (inactive). In assay [8], the z-score is 0.536. The composite z-score is 0.135 (inactive) in assay [4] and 0.0399 in assay [9].

Regarding `O=C(NCC(O)CO)[C@]1(Cc2ccccc2)N=C(c2ccc(OCCCO)cc2)O[C@@H]1c1ccccc1` (stereo partly drawn), the z-score in [1] is 0.206; in assay [2] it was -3.32 (inactive); in [3], 1.71 (inactive); in assay [5], -0.989 (inactive); in assay [6], 2.22 (inactive); in assay [7], 0.235 (inactive). Also, in assay [8], the z-score stood at 0.761. Also, the composite z-score was 0.287 (inactive) in assay [4] and 0.0251 in assay [9].

As to `CC(C)CNC(=O)[C@@]1(C)c2ccccc2C(=O)N(Cc2ccc(OC(F)(F)F)cc2)[C@H]1c1ccc(CO)cc1`, the z-score was 0.518 in assay [1]; -1.51 (inactive) in assay [2]; 1.88 (inactive) in assay [3]; -0.229 (inactive) in assay [5]; 0.726 (inactive) in assay [6]; 0.152 (inactive) in [7]. This compound showed a z-score in assay [8] of 1.75. The composite z-score in assay [4] was 0.329 (inactive); in assay [9] it was 0.149.

Take `COCC(=C=CC[C@H](O)c1ccc(OCCO)cc1)C[C@H](O)c1ccccn1`: the z-score is 0.959 in [1]; -0.413 (inactive) in assay [2]; 1.33 (inactive) in [3]; 0.275 (inactive) in assay [5]; 1.74 (inactive) in assay [6]; 1.21 (inactive) in [7]. In assay [8], this compound displayed a z-score of 0.827. The composite z-score in [4] was -0.86 (inactive); in assay [9] it was -0.02.

Consider `C=CCOC(=O)[C@@H]1[C@H]2C(=O)O[C@H](c3ccccc3)[C@H](c3ccccc3)N2[C@H](c2ccc(OCCOC(=O)[C@H]3C[C@H]4C(=O)N5CCC[C@H]5C(=O)N4[C@H]3c3ccc(O)cc3)cc2)[C@@]12C(=O)Nc1ccccc12`, for which the z-score in assay [1] is -0.379; in assay [2] it was -0.117 (inactive); in assay [3], 0.201 (inactive); in assay [5] it was 0.256 (inactive); in assay [6], 0.197 (inactive); in assay [7] it was -0.148 (inactive). In assay [8], this compound returned a z-score of 1.03. In addition, the composite z-score was 0.0956 (inactive) in [4] and -0.217 in assay [9].

On to `CCN1C(C)=C(C(=O)OC)[C@@H](c2ccccc2)N2C(=O)[C@@]3(C(=O)OC)O[C@@]12[C@@H]1C(=O)N(C)C(=O)[C@@H]13`, for which the z-score in assay [1] was 0.976; in assay [2] it was -0.684 (inactive); in [3], 0.947 (inactive); in assay [5], 0.335 (inactive); in assay [6], -0.234 (inactive); in [7], -0.992 (inactive). The z-score in assay [8] was found to be 1.09. The composite z-score in [4] was 1.18 (inactive); in assay [9], -0.0454.

Regarding `C[C@H]1NC(=O)[C@@H](C)NC(=O)[C@@]23C(=O)N[C@@H](Cc4ccccc4)C2[C@H](C)[C@@]2(C)O[C@H]2C3/C=C/C/C=C\CNC1=O` (stereo partly drawn), the z-score in assay [1] was 0.0975; in assay [2] it was -0.811 (inactive); in assay [3] it was 1.02 (inactive); in assay [5], 0.776 (inactive); in assay [6] it was 2.33 (inactive); in assay [7], 1.58 (inactive). This compound also had a z-score in assay [8] of 1.02. For the same compound, the composite z-score was 0.254 (inactive) in assay [4] and -0.198 in assay [9].

As to `CO[C@@H]1COC(=O)[C@@H]2CCCN2C(=O)CC=C[C@@H](C)[C@H](OC)COC(=O)[C@@H]2CCCN2C(=O)CC=C[C@H]1C`, the z-score is 0.929 in assay [1]; -1.45 (inactive) in assay [2]; 1.31 (inactive) in [3]; -0.553 (inactive) in assay [5]; 1.65 (inactive) in assay [6]; 0.987 (inactive) in [7]. Further, the z-score in assay [8] amounted to 0.0475. Besides, the composite z-score in assay [4] was 0.319 (inactive); in assay [9], -0.02.

In the case of `[N-]=[N+]=NCc1ccccc1C[C@]1(C(N)=O)N=C(c2ccc(OCCCO)cc2)O[C@H]1c1ccccc1CN=[N+]=[N-]`, the z-score is -0.668 in assay [1]; -3.26 (inactive) in assay [2]; -1.04 (inactive) in assay [3]; -3.31 (inactive) in [5]; 2.63 (inactive) in assay [6]; 0.258 (inactive) in [7]. This compound also returned a z-score in assay [8] of -1.46. In addition, the results for the composite z-score in assay [4] and in assay [9] were -2.42 (inactive) and 0.0685, respectively.
